Compounds with a hit are over-represented: about 7% of the library has one in this group of screens.
BAZ2B block: inhibitors of human BAZ2B bromodomain. AlphaScreen BAZ2B-H3K14Ac peptide displacement. AID 504333. Potency, µM (series often up to 114 µM), for inactives: at the top dose activity change, negative = inhibition, hits mostly inhibitors. actives 4.4% (n = 360,000). Q9UIF8; further: potency means the concentration at half of the fitted maximal effect; on the % scale 0 is the no-effect control and ±100 the full control effect; nearly all actives have a fitted effect of over 60% in size
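BAZ2B 50 nM plus b-H3(5-23)K14Ac 50 nM, PBS pH 7.4/0.01% Tween-20, 30 min RT; compound added (max 110 uM), 30 min RT; streptavidin donor/Ni-chelate acceptor beads 10 ug/mL final, 20 min dark; AlphaScreen read.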
HP1b binding inh: inhibitors of HP1-beta chromodomain binding to methylated histone tails. Potency, µM (top dose mostly 114 µM), for the others: at the highest dose activity change, negative = inhibition, most hits filed as inhibitors. actives 0.56% (n = 390,000). AlphaScreen HP1-beta / biotin-H3K9me3 peptide binding; further: potency means the concentration at half of the fitted maximal effect; nearly all actives have a fitted effect of over 70% in size
Target sequence (P83916 whole entry, looked up): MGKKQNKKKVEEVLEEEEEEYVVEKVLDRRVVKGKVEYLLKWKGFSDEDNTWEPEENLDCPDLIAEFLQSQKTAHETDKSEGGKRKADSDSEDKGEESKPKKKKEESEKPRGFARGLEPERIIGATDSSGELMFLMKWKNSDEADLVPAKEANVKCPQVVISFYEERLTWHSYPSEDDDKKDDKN
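Compound inhibition of the preformed complex between 50 nM HP1-beta and 50 nM biotinylated H3K9me3 peptide was read by AlphaScreen. Buffer was PBS pH 7.4 with 0.01% Tween-20. Incubations ran 30 min at room temperature, with 10 ug/mL donor/acceptor beads.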
PI5P4K alpha inh: blocks human PI5P4K alpha kinase activity; P48426; PI5P4Kalpha enzyme, ADP-Glo luminescence, 60 min; stronger effect = lower value; max response, %; actives 1.2% (n = 330,000); active means max response of -50% or lower; inconclusive means between -30% and -50%; inactive means -30% or higher; further: value at the top dose of about 77 µM; on the % scale 0 is the no-effect control and ±100 the full control effect
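PI5P4Kalpha ADP-Glo assay; 5 microM ATP final; 60 min RT reaction; HEPES pH 7.4/EGTA/CHAPS, 5% DMSO; controls lacking substrate or enzyme; luminescent end-point.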
KAT2A inh: blocks human GCN5L2 histone acetyltransferase | actives 0.21% (n = 390,000) | Q92830 | Potency, µM (top dose mostly 58.9 µM), for the others: top-dose activity change, negative = inhibition, most hits filed as inhibitors | GCN5L2 HAT assay, ThioGlo1 CoA-SH fluorescence; further: potency means the concentration at half of the fitted maximal effect; on the % scale 0 is the no-effect control and ±100 the full control effect
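Compounds, pin-transferred from DMSO stocks, meet 20nM GCN5L2 for 15 min before the reaction begins with H3(1-25) peptide (75uM) and acetyl-CoA (70uM). Thiol-reactive ThioGlo1 reports CoA release over 20 min at room temperature.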
JMJD2A Tudor: blocks the human JMJD2A Tudor domain; O75164; AlphaScreen JMJD2A-Tudor / H3K4me3 peptide binding; Potency, µM (series often up to 114 µM), for the others: at the highest dose activity change, negative = inhibition, actives largely listed as inhibitors; actives 4.4% (n = 390,000); further: potency means the concentration at half of the fitted maximal effect; on the % scale 0 is the no-effect control and ±100 the full control effect; nearly all actives have a fitted effect of over 50% in size
PLK1 PBD block: inhibitors of human PLK1 polo-box domain binding | Potency, µM, without a hit: max response, negative = inhibition, actives largely listed as inhibitors | P53350 | AID 720504 | Plk1 PBD binding of FITC phosphopeptide, fluorescence polarization | actives 2.8% (n = 360,000); further: potency means the concentration at half of the fitted maximal effect; series mostly up to about 57 µM; on the % scale 0 is the no-effect control and ±100 the full control effect; nearly all actives have a fitted effect of over 65% in size
ADP-Glo counter: ADP-Glo luciferase interference, PI5P4K counter-screen; shares compounds with PI5P4K alpha inh; ADP-Glo detection counter-screen, luciferase luminescence, no enzyme; Potency, µM (series often up to 76.9 µM), inactives show at the highest dose activity change, negative = inhibition, most hits filed as inhibitors; 1,100 tested, under 10 active
Active calls of the source: *; ? = inconclusive; / = not tested or not shown; [ ] = remark or other dose. Unless noted, the call rests on the fitted dose curve; in most records, active means well fitted curve in the direction sought with a large enough effect; inconclusive means small, poorly fitted or top-dose-only effect, or another doubt; inactive means no such curve, though single readings can be large; an effect the other way counts as inactive or inconclusive.

SMILES | BAZ2B block | HP1b binding inh | PI5P4K alpha inh | KAT2A inh | JMJD2A Tudor | PLK1 PBD block | ADP-Glo counter
Cc1cccc(OCC(=O)Nc2cccc(C(=O)Nc3ccccc3C(=O)O)c2)c1 | 13% | 8% | -52* | -11% | -23% | -18% | 5%
O=C(CSc1nnc(COc2ccc(Cl)cc2)o1)Nc1nccs1 | / | / | -12 | / | / | -11% | /
Cc1nn(C)c(N)c1[N+](=O)[O-] | 3% | 8% | -2 | -2% | 10% | 2% | /
CCOc1ccc(S(=O)(=O)N2CCN(c3ccc(C)cc3C)CC2)cc1 | -4% | 43% | -110* | ? | 0% | 3% | -2%
O=C(OCC(=O)N1CCCCCC1)c1ccc(Cl)c(S(=O)(=O)N2CCCC2)c1 | / | ? | -61* | 1% | 20µM* | 11µM* | 2%
C=CCn1c(SC(C)C(=O)c2c(N)n(C)c(=O)n(C)c2=O)nnc1-c1ccoc1C (centres undefined) | 1% | 47% | -1 | 4% | 0% | 3% | /
O=C(CCC1N=C2c3ccccc3N=C(SCc3ccc(F)cc3)N2C1=O)NCc1ccc(F)cc1 (centres undefined) | 0% | 19% | / | -4% | -19% | / | /
Cc1ccc(S(=O)(=O)N2CCCCC2)cc1NC(=O)COC(=O)C1CC2C=CC1C2 (centres undefined) | 2% | 2% | -3 | 0% | -16% | 0% | /
CCOC(=O)c1ccccc1NC(=O)N(Cc1ccco1)C1CCN(C(C)=O)CC1 | -16% | 28% | / | 1% | -22% | / | /
O=C(CSc1ccc2nnc(-c3ccncc3)n2n1)Nc1nccs1 | / | 32% | 2 | -4% | -11% | -13% | /
S=c1[nH]nc(-c2ccccc2Br)n1Cc1ccccc1 | -3% | -11% | -4 | -21% | -74% | -6% | /
Cc1ccc(OCCNC(=O)c2ccc(NC(=O)CC3SC(N4CCCC4)=NC3=O)cc2)cc1 (centres undefined) | -15% | 10% | 2 | 1% | -17% | -13% | /
Cn1c(=O)c2c(-c3ccc(Cl)cc3)ccnc2n(C)c1=O | -10% | 29% | / | 1% | -18% | / | /
Cc1ccc(NC(=O)Nc2cccs2)cc1 | ? | 2% | -54* | 1% | -22% | -9% | 3%
O=C(Nc1nncs1)C1CCCC1 | / | 39% | -2 | / | -1% | -8% | /
COc1cccc(CN2CCC(n3nccc3NC(=O)CCCc3ccccc3)CC2)c1 | -10% | 33% | 0 | ? | -18% | 1% | /
COc1ccc(Nc2ccc(Cl)cc2)c(C(=O)O)c1 | -35% | -9% | -52* | 4% | -31% | -3% | 2%
COc1ccc(C(=O)Nc2nc(N)n(-c3ccccc3)n2)cc1OC | ? | 28% | 6 | -4% | -26% | 2% | /
O=C(c1ccco1)N1CCN(c2ncnc3c2[nH]c2ccc(Br)cc23)CC1 | -6% | -4% | -50* | -9% | -26% | -19% | 10%
CCC(C)COC(=O)c1ccc(C(=O)O)cc1 (centres undefined) | 5% | 49% | -64* | -2% | ? | -16% | -10%
Cc1ccc(S(=O)(=O)N(CCC(=O)N2CCOCC2)c2ccccc2)cc1 | -5% | 15% | -4 | -8% | -8% | 1% | /
C[C@H]1[C@@H](O)[C@@H](C)\C=C/C=C\C=C/C=C\C=C/C=C\C=C/[C@@H](O[C@H]2O[C@@H](C)[C@@H](O)[C@@H](N)[C@@H]2O)C[C@@H]2O[C@](O)(C[C@@H](O)C[C@@H](O)[C@@H](O)CC[C@@H](O)C[C@@H](O)CC(=O)O[C@H]1C)C[C@@H](O)[C@H]2C(=O)O (stereo in doubt) | / | / | / | 28%[21.4 µM] | / | / | /
CCn1cc(C(=O)N2CCN(c3cccc(C)c3C)CC2)c(=O)c2ccc(C)nc21 | -34% | -32% | -73* | 11% | -22% | -6% | -7%

Assay outcomes as filed in PubChem.
